High-throughput results deposited in PubChem BioAssay by National Center for Advancing Translational Sciences (NCATS).
An excerpt weighted towards active compounds, which were near 4.1% of everything screened.
AmpC inh detg: inhibitors of E. coli AmpC beta-lactamase with detergent; AmpC hydrolysis of nitrocefin, absorbance 480 nm, 0.01% Triton; Potency, µM (doses to about 114 µM), without a hit: at the highest dose activity change, negative = inhibition, most hits filed as inhibitors; 370,000 compounds, 0.041% hits;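 note: 0% = no-compound wells and -100% = no-enzyme wells; nearly all actives have a fitted effect of over 25% in size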
Target sequence (P00811 whole entry, looked up): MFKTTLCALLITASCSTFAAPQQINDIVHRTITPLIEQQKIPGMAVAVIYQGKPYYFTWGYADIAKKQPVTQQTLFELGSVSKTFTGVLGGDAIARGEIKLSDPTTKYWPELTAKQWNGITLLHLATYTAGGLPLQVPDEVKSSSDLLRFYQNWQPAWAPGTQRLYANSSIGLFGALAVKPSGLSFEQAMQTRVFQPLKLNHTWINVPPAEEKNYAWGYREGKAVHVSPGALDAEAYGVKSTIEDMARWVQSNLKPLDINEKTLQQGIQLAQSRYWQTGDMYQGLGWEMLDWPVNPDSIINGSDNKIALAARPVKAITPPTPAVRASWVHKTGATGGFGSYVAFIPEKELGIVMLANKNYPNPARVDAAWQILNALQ
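20 mM phosphate pH 7.0 + 0.01% (detergent screen) or 0.0001% Triton X-100; 5.3 nM AmpC reagent; cpd preinc 15 min RT; nitrocefin (800 uM stock) to start; A480 q20 s × 4 min; Activity was normalised to no-enzyme and no-compound control wells.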
Sm TGR inh: blocks Schistosoma mansoni thioredoxin glutathione reductase | 360,000 compounds, 3% hits | Potency, µM (doses to about 114 µM), for inactives: top-dose activity change, negative = inhibition, usual class: inhibitors | AID 485364 | Q962Y6 | purified TGR, DTNB reduction, TNB absorbance 405 nm; note: nearly all actives have a fitted effect of over 60% in size
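Kinetic colorimetric format: TGR-catalysed, NADPH-driven DTNB reduction monitored via TNB absorbance. Enzyme dispensed at 20 nM; compound exposure 15 min at room temperature before reaction start.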
AMA1 RON2 block: disrupts binding of P. falciparum AMA1 to RON2; AlphaScreen AMA1-biotinylated RON2 peptide binding; 360,000 compounds, 0.2% hits; Potency, µM (titrated, usually from 58.2 µM), for the others: at the highest dose activity change, negative = inhibition, hits mostly inhibitors; AID 720542;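 note: 0% = vehicle wells and -100% = peptide control; nearly all actives have a fitted effect of over 45% in size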
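AMA1 (3D7) with his tag at 25 nM final met compounds first, then biotinylated RON2 peptide at 25 nM; detection used donor plus acceptor beads, 10 µg/mL apiece, read by AlphaScreen after 30 min at room temperature.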
AmpC no deterg: blocks E. coli AmpC beta-lactamase in detergent-free assay; P00811; AmpC nitrocefin hydrolysis, absorbance 480 nm, 0.0001% Triton; Potency, µM (series often up to 57.1 µM), without a hit: at the highest dose activity change, negative = inhibition, hits mostly inhibitors; 330,000 compounds, 0.52% hits;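 note: plate controls were no compound for no effect and no enzyme for full effect; nearly all actives have a fitted effect of over 20% in size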
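AmpC (5.3 nM in the dispensed reagent) in 20 mM phosphate pH 7.0 with 0.01% (detergent screen) or 0.0001% Triton X-100 was preincubated with compounds for 15 min at room temperature. Nitrocefin was then added from an 800 uM solution, and hydrolysis was followed at 480 nm.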
FMDV antiviral: blocks foot and mouth disease virus. FMDV antiviral cell-based qHTS. Potency, µM (titrated, usually from 57.9 µM), inactives show top-dose activity change, negative = inhibition, usual class: inhibitors. 410,000 compounds, 1.2% hits. AID 1159524; calls by dose curve; tested in HEK293T cells; note: read-out not given here; nearly all actives have a fitted effect of over 45% in size
An asterisk follows results filed as active; ? = inconclusive; . = no result given; [ ] = dose if it differs, or a comment. Unless noted, calls come from the whole dose curve; as a rule, active = well fitted curve in the direction sought with a large enough effect; inconclusive = small, poorly fitted or top-dose-only effect, or another doubt; inactive = no such curve, though single readings can be large; an effect the other way counts as inactive or inconclusive. Unless noted, % is set by controls: 0 for no effect and ±100 for the full control effect; potency is the fitted concentration of half-maximal effect.

SMILES	AmpC inh detg	Sm TGR inh	AMA1 RON2 block	AmpC no deterg	FMDV antiviral
Cc1ccc(Nc2nc(N)nc(CC#N)n2)cc1	1%	17%	33%	-34%	.
CCOc1ccc(N(CC(=O)NC2CCCCC2)C(=O)CSc2nnc(COc3ccccc3)o2)cc1	-14%	-13%	0%	-7%	-18%
NCC(c1ccccc1)c1c[nH]c2ccccc12 (stereo not given)	-4%	-1%	18%	-8%[2.29 µM]	-12%
O=C1Nc2ccccc2/C1=N\N=C\C1=C(N2CCOCC2)C(=C\c2ccccc2)/CC1	2%	45µM*	.	-17%	.
Cc1ccc(C(=O)CN2C(=O)c3ccccc3S2(=O)=O)cc1	-1%	5%	-6%	-11%	14µM*
COC(=O)c1ccc(NC(=O)CC2C(=O)N(c3cccc(OC)c3)C(=O)N2Cc2cccs2)cc1 (stereo not given)	?	0%	.	.	-6%
Cc1c(Br)cc(C(=O)NCc2ccco2)c(C)c1C	?	35µM*	-6%	-20%	-26%
COCCNC(=O)/C(C#N)=C/c1cccc(/C=C(\C#N)C(=O)NCCOC)c1	-4%	-19%	11%	-51%	14µM*
Oc1ccccc1C=Nc1cccc2ccccc12	3%	6%	-15%	-6%	-2%
CNC(=O)c1cc(Oc2ccc(NC(=O)Nc3ccc(Cl)c(C(F)(F)F)c3)cc2)ccn1	11%	-12%	1%	-22%	20µM*
CC(C)Cc1nnc(NS(=O)(=O)c2ccc([N+](=O)[O-])cc2)s1	?	?	-8%	-15%	22%
CC(C)C1Cc2c(C#N)c(N)sc(=S)c2CO1 (stereo not given)	-9%	10µM*	-1%	-26%	-27%
O=C(C1CCC(Cn2c(=S)[nH]c3ccccc3c2=O)CC1)N1CCN(c2ccccn2)CC1 (stereo not given)	?	-1%	16%	-22%	22µM*
COc1cccc(C2c3c(oc4cc(C)cc(C)c4c3=O)C(=O)N2CCc2ccc(OC)c(OC)c2)c1 (stereo not given)	17%	6%	.	.	-11%
COc1ccc(S(=O)(=O)NCc2nc(-c3ccccc3)no2)cc1	17%	7%	.	.	2%
Cc1cc(-c2ccccc2)[nH]c(=O)c1C#N	-7%	-2%	20%	-23%	4%
CCOc1ccc(OCc2ccc(C(=O)O)o2)cc1	4%	-22%	-3%	-7%	8.9µM*
C=C(C)CSc1cc(C)c(C#N)c2nc3ccccc3n12	9%	3.2µM*	10%	-2%	?
CCC(=O)NC(c1ccccc1OC)c1ccc2cccnc2c1O (stereo not given)	?	-16%	-69%	-17%	-15%
Cc1ccccc1CNC(=O)c1ccc2c(c1)N(Cc1ccccc1)CCS2	22%	6%	.	.	16%
CN(C)S(=O)(=O)c1cccc(NC(=S)NCc2ccco2)c1	-6%	35µM*	2%	-34%	20%
Cc1cc(C)c(NC(=O)Cn2c(=O)oc3cc(S(=O)(=O)N4CCCCCC4)ccc32)c(C)c1	10%	1%	.	.	-19%
O=C(NCc1nnc2n1CCN(Cc1cccc(C(F)(F)F)c1)CC2)c1ccncc1	.	.	.	.	-12%
CCOC(=O)N1CCN(C(=O)c2ccc(-c3ccccc3OC)nc2N2CCC(N3CCCC(CO)C3)CC2)CC1 (stereo not given)	.	.	.	.	-1%
NC(=O)c1ccsc1NC(=O)COC(=O)/C=C/c1ccccc1	-10%	5%	3%	-40%	?
SMILES	AmpC inh detg	Sm TGR inh	AMA1 RON2 block	AmpC no deterg	FMDV antiviral
CC1=CC2C(C)(C)CC(=O)C[C@]2(C)CC1COc1ccc2c(c1)CC(=O)C=C2 (stereo not given in full)	.	.	.	.	0%
CC(NC(=O)Cc1ccc(NC(=O)N2CCSc3ncccc32)cc1)c1ccccc1 (stereo not given)	18%	2%	.	.	-25%
Cc1ccccc1-n1c(O)c(/C=C2/C(c3ccccc3)=Nc3ccccc32)c(=O)[nH]c1=O	-16%	-11%	-11%	-34%	22µM*
CCOc1ccc(-c2nnc(SCC(=O)Nc3cccc(Cl)c3C)o2)cc1	-6%	0%	.	.	-23%
O=C(NC(=S)Nc1cccc2c(O)cccc12)c1ccco1	-8%	25µM*	54%	-52%	14%
Cc1[nH][nH]c(=O)c1C(c1ccc(-c2ccc(C(=O)O)cc2)o1)c1c(C)[nH][nH]c1=O	-4%	16µM*	4%	-7%	8%
O=C(Nc1cnc(N2CCC(N3CCCCC3)CC2)c(C(=O)O)c1)c1ccc(Br)cc1	-5%	?	.	.	-13%
CCOc1ccc(OCC)c(NC(=O)C(NS(=O)(=O)c2cccs2)c2ccccc2)c1 (stereo not given)	13%	4%	.	.	-10%
COc1ccc(N2C(=O)CC(N3CCC(c4nc5ccccc5[nH]4)CC3)C2=O)cc1 (stereo not given)	3%	40µM*	2%	13%	4%
Cc1cnc(-n2ncc(C(=O)N(C)Cc3cccc4ncccc34)c2C(C)C)nc1-c1ccc(F)cc1	.	.	.	.	-17%
COc1cc(NS(=O)(=O)c2ccc(NC(=S)NC(=O)c3cccs3)cc2)nc(OC)n1	0%	22µM*	64%	-35%	51%
COc1ccc(-n2ncc(C(=O)NCCCN3CCCCC3)c2C2CCN(C(=O)OC(C)(C)C)CC2)cc1	20%	4%	.	.	-1%
CC(C)c1nc2sc3c(N4CCCCC4)ncnc3c2c2c1CCCC2	21%	4%	.	.	-11%
CN(C)Cc1c(O)ccc2ccccc12	9%	1.1µM*	-4%	-32%	9%
Cn1cccc1/C=C1\C(=O)NC(=O)N(Cc2ccccc2)C1=O	-4%	-25%	-11%	-40%	-17%
O=C(NC(=S)NC1CCCCC1)c1ccc(F)cc1	-7%	28µM*	21%	-34%	22%
S=c1[nH]nc(-c2cccs2)n1/N=C/c1cn(-c2ccccc2)nc1-c1ccccc1	-6%	4%	58%	4µM*	-3%
COc1ccc(C(=O)CSc2nnc(-c3ccoc3C)n2CC2CCCO2)cc1 (stereo not given)	-9%	45µM*	23%	29%	-12%
O=C(c1ccc2nc(N3CCCCC3)sc2c1)N1CCN(Cc2ccc3c(c2)OCO3)CC1	?	-8%	?	32µM*	-16%
COc1ccc(-c2ccc(CCC(=O)O)n2-c2ccc(Cl)cc2C)cc1	11%	40µM*	.	.	-16%
CCn1c(=O)n(-c2ccc(F)cc2)c(=O)c2sc3ccccc3c21	13%	9%	.	.	-12%
CN(Cc1ccccc1)c1nc(N)c([N+](=O)[O-])c(NCc2ccccc2)n1	?	-3%	?	-38%	35µM*
CCC1=C(c2ccc(C)cc2)S(=O)(=O)N=C1N1CCC(C(=O)NCc2ccc(N(C)C)cc2)CC1	-3%	-75%	.	.	-6%
